# From ChEMBL document CHEMBL3988442, “University of Dundee, Small-Polar-MMV Screening Library” (2021)
# Screen size: about 69,000 compounds; about 1,000 (1.4%) showed an effect of 50% or more. The list comes from a sample in which strong results are over-represented; it also holds similar structures and randomly drawn compounds.
# System: Leishmania donovani
# Experiment: Leishmania intramacrophage assay
# Assay type: functional, organism-based
# Design: scale not given: in the data most compounds retested in dose-response had high values
smiles,measurement,setting,value
COC(=O)NCC(=O)N1CCC(c2cc3ccccc3[nH]2)CC1,Percent Effect,"30.3 µM, […]",11.64%
N#CCCCS(=O)(=O)NC1(c2cccc(Cl)c2)CC1,Percent Effect,"30.3 µM, […]",17.77%
CCS(=O)(=O)N1CCc2ccc(NC(=O)Nc3cccc(SC)c3)cc21,Percent Effect,"30 µM, 30.03 µM",59.71%
CCS(=O)(=O)N1CCc2ccc(NC(=O)Nc3cccc(F)c3)cc21,Percent Effect,"30.3 µM, […]",17.8%
CCS(=O)(=O)N1CCc2ccc(NC(=O)Nc3ccccc3)cc21,Percent Effect,"30.3 µM, […]",14.09%
CC(=O)N(Cc1ncc(C(C)C)o1)C1CCN(Cc2cc(C)no2)C1 (stereo not drawn),Percent Effect,30 µM,25.52%
O=C1CN(C(=O)C2CN(c3ccccc3)CCO2)CCN1 (stereo not drawn),Percent Effect,"30.3 µM, […]",40.28%
CC(C)n1c(=O)c2ccccc2n(CCCN(C)C)c1=O.Cl,Percent Effect,"30.3 µM, […]",-9.627%
O=C(NCCCN1CCCCC1)c1n[nH]c(=O)c2ccccc12,Percent Effect,"30.3 µM, […]",20.29%
CN(C)CCn1c(=O)n(C)c(=O)c2ccccc21.Cl,Percent Effect,"30.3 µM, […]",-33.87%
CC(C)n1c(=O)c2ccccc2n(CCN2CCCCC2)c1=O,Percent Effect,"30.3 µM, […]",52.87%
O=C(NCCN1CCCCCC1)c1n[nH]c(=O)c2ccccc12,Percent Effect,"30.3 µM, […]",-32.33%
CC(C)n1c(=O)c2ccccc2n(CCN(C)C)c1=O.Cl,Percent Effect,"30.3 µM, […]",50.24%
CCOCCn1nnc(C2(NC(=O)c3ccccc3)CCCC2)n1,Percent Effect,"30 µM, 30.03 µM",1.124%
CN(Cc1ccncn1)C(=O)C1(Oc2ccc(Cl)cc2)CCNCC1,Percent Effect,"30.3 µM, […]",12.34%
CN(Cc1ccoc1)C(=O)C1(Oc2ccc(Cl)cc2)CCNCC1,Percent Effect,"30.3 µM, […]",-16.66%
Cc1ccc(OC2(C(=O)N(C)Cc3ccoc3)CCNCC2)cc1,Percent Effect,"30.3 µM, […]",83.11%
NC(=O)c1cccc2nc([C@H]3CCN(Cc4ccccc4F)C3)[nH]c12,Percent Effect,"30.3 µM, […]",22.02%
NC(=O)c1cccc2nc([C@H]3CCN(Cc4ccccn4)C3)[nH]c12,Percent Effect,"30.3 µM, […]",53.25%
Cc1ccc(CN2CC[C@H](c3nc4cccc(C(N)=O)c4[nH]3)C2)cc1,Percent Effect,"30.3 µM, […]",-18.93%
c1ccc(C(CC2CN(Cc3c[nH]cn3)CCO2)c2ccccc2)cc1 (stereo not drawn),Percent Effect,"30.3 µM, […]",20.85%
CN(C)S(=O)(=O)N(C)C(c1cccc(F)c1)c1ccccn1 (stereo not drawn),Percent Effect,30 µM,24.26%
Clc1cccnc1N1CCC(C2CCN(Cc3cccnc3)CC2)C1 (stereo not drawn),Percent Effect,"30.3 µM, […]",-17.23%
Clc1ccc(N2CCC(C3CCN(Cc4cccnc4)CC3)C2)nc1 (stereo not drawn),Percent Effect,"30.3 µM, […]",-2.762%
Clc1ccc(CN2CCC(C3CCN(Cc4cccnc4)CC3)C2)cc1 (stereo not drawn),Percent Effect,"30.3 µM, […]",51.57%
Cc1ncsc1C(=O)N(C)Cc1ccncc1,Percent Effect,"30 µM, 30.03 µM",-5.146%
Cc1ncsc1CN(Cc1ccccc1)Cc1ccncc1,Percent Effect,"30.3 µM, […]",55.73%
Cc1ncsc1CN(Cc1ccccc1)Cc1ncc[nH]1,Percent Effect,"30.3 µM, […]",-37.36%
Cc1noc(C2CCN(CC(=O)N3CCNC(=O)C3)CC2)n1,Percent Effect,"30.3 µM, […]",-15.33%
O=C(O)C1(Cc2cccc(Cl)c2)CCCN(c2ncnc3[nH]ccc23)C1 (stereo not drawn),Percent Effect,"30.3 µM, […]",20.11%
CCCSc1nn(CCCN(C)C)c2nc3sc(C)c(CC)c3c(=O)n12,Percent Effect,"30.3 µM, […]",-2.726%
O=C(c1ccoc1)N1Cc2cnn(CC3CC3)c2C(COCC2CC2)C1 (stereo not drawn),Percent Effect,"30.3 µM, […]",-14.05%
CC(C)C(=O)N1CCC(c2c(C(N)=O)sc3ccccc23)C1 (stereo not drawn),Percent Effect,"30.3 µM, […]",2.33%
CCCS(=O)(=O)CCN1CCN(C(C#N)c2ccccc2)CC1 (stereo not drawn),Percent Effect,"30.3 µM, […]",50.86%
CC(C)S(=O)(=O)CCN1CCN(C(C#N)c2ccccc2)CC1 (stereo not drawn),Percent Effect,"30.3 µM, […]",27.38%
CS(=O)(=O)CCCN1CCN(C(C#N)c2ccccc2)CC1 (stereo not drawn),Percent Effect,"30.3 µM, […]",16.78%
CC(C)c1nc(C2CCCN(C(=O)CCc3cscn3)C2)no1 (stereo not drawn),Percent Effect,30 µM,12.46%
Cc1oncc1C(=O)NCC1(O)CCc2ccccc2C1 (stereo not drawn),Percent Effect,"30.3 µM, […]",25.53%
Cc1nn(C)c(Cl)c1CNCc1cccnc1N1CCN(C)CC1.Cl,Percent Effect,"30 µM, 30.03 µM",52.88%
Cc1nn(C)c(Cl)c1CNCc1cccnc1N1CCCCC1.Cl,Percent Effect,"30.3 µM, […]",-11.04%
Cc1nn(C)c(Cl)c1CNCc1cccnc1N1CCOCC1.Cl,Percent Effect,"30 µM, 30.03 µM",2.073%
Cc1ccc(C)c(S(=O)(=O)CCNC2CCc3ncnn3C2)c1 (stereo not drawn),Percent Effect,30 µM,28.38%
CCc1ncc(CN[C@@H]2CCCN(C(C)=O)[C@H]2c2ccc(C)s2)cn1.Cl,Percent Effect,"30.3 µM, […]",12.48%
CC(C)c1nc(-c2cc(C(=O)N3CCN(C)CC3)c3ccccn23)cs1.O=C(O)C(F)(F)F,Percent Effect,"30.3 µM, […]",16.88%
CC(C)c1nc(-c2cc(C(=O)O)c3ccccn23)cs1,Percent Effect,"30.3 µM, […]",-0.8279%
CC(C)c1nc(-c2cc(C(=O)NCCCO)c3ccccn23)cs1,Percent Effect,"30.3 µM, […]",30%
Cc1nc(-c2cc(C(=O)NCCN3CCOCC3)c3ccccn23)cs1.O=C(O)C(F)(F)F,Percent Effect,"30.3 µM, […]",-52.36%
CC(C)c1nc(-c2cc(C(=O)NCCN(C)C)c3ccccn23)cs1.O=C(O)C(F)(F)F,Percent Effect,"30.3 µM, […]",74.71%
Cc1cnc(CNc2ccc(C(=O)NCc3ccco3)cc2C)o1,Percent Effect,"30.3 µM, […]",-20.82%
O=C(O)C(F)(F)F.c1cc(CNCC2Cn3nncc3CO2)co1 (stereo not drawn),Percent Effect,"30.3 µM, […]",20.1%
CCCn1nnnc1COC(=O)C1COc2ccc(Cl)cc2C1 (stereo not drawn),Percent Effect,"30.3 µM, […]",-4.057%
O=C(NCC1(c2cccc(F)c2)CC1)N1CCC2(CCOC2)C1 (stereo not drawn),Percent Effect,"30.3 µM, […]",-5.939%
CC1(C)OC(=O)N(CC(=O)N2CCC(c3ccccc3Cl)C2)C1=O (stereo not drawn),Percent Effect,"30.3 µM, […]",16.86%
CC(=O)N1CCC(Cc2cnc(C(=O)N3CCCC3)cn2)C1 (stereo not drawn),Percent Effect,"30.3 µM, […]",-5.476%
CCOCc1ccccc1CNc1ccc2nncn2n1,Percent Effect,"30.3 µM, […]",18.04%
CCn1ncc(Nc2[nH]cnc3nncc2-3)c1C,Percent Effect,"30.3 µM, […]",61.85%
CCn1ncc(Nc2[nH]cnc3nc(C)nc2-3)c1C,Percent Effect,"30.3 µM, […]",-7.482%
CCn1ncc(CNc2[nH]cnc3nncc2-3)c1C,Percent Effect,"30.3 µM, […]",46.44%
N#Cc1c(F)cccc1N1CCCC(C(=O)Nc2nccs2)C1 (stereo not drawn),Percent Effect,"30.3 µM, […]",38.57%
Cc1ccc(C(=O)NCc2ccc(N(C)C)cc2)cn1,Percent Effect,"30.3 µM, […]",1.485%
CN(c1ccc(CNC(=O)c2c[nH]c(=O)c(Cl)c2)cc1)C1CCCCC1,Percent Effect,"30.3 µM, […]",30.08%
CN(c1ccc(CNC(=O)c2ccc(O)nc2)cc1)C1CCCCC1,Percent Effect,"30.3 µM, […]",57.37%
CNC(=O)c1cc(C)n(-c2ccccc2)n1,Percent Effect,"30.3 µM, […]",21.3%
Cc1cnc(CN(C)C2CCN(Cc3nc4ccccc4o3)C2)o1 (stereo not drawn),Percent Effect,30 µM,8.725%
Cc1cnc(CN(C)C2CCN(Cc3nc4ccccc4n3C)C2)o1 (stereo not drawn),Percent Effect,"30 µM, 30.03 µM",57.21%
CC(=O)N(Cc1ncc(C)o1)C1CCN(Cc2cccc(C#N)c2)C1 (stereo not drawn),Percent Effect,"30 µM, 30.03 µM",6.646%
CC(=O)N(Cc1ncc(C)o1)C1CCN(Cc2ccncc2Cl)C1 (stereo not drawn),Percent Effect,"30 µM, 30.03 µM",31.13%
Cc1nnc(CN(C)C2CCN(Cc3nc4ccccc4n3C)C2)o1 (stereo not drawn),Percent Effect,30 µM,31.75%
